D1 antagonist = Antagonist of Human D 1 Dopamine Receptor: qHTS. D(1A) dopamine receptor (Homo sapiens), P21728. HEK293 TREx D1 cells, calcium flux, dopamine EC80; hits give low values. activity change, negative = inhibition, % at 10 µM. actives 3.2% (n = 360,000); in the data active means activity change below about -30%
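Kinetic fluorescence of a calcium dye serves as the read-out. D1-expressing Hek293 Trex cells, induced overnight at 30 C, are exposed to compound for 180 s before an EC80 dopamine addition, then read 180 s further.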
D1 ag = Allosteric Agonists of the Human D1 Dopamine Receptor: qHTS. D(1A) dopamine receptor (Homo sapiens), P21728. HEK293 T-REx D1 cells, calcium flux, agonist mode. activation, % at 2 µM. actives 1% (n = 360,000)
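Tetracycline-induced HEK293 TREx D1 cells, force-coupled to calcium signalling, were dye-loaded with a no-wash calcium kit. Compound was pin-added after a 10 s baseline. Fluorescence was read kinetically at 1 cycle/s for 180 s, with calcium rises flagged as agonism.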
TRHR agonist = qHTS for Small Molecule Agonists and Allosteric Enhancers of Human TRH Receptor: Primary Screen for Agonists. Thyrotropin-releasing hormone receptor (Homo sapiens), P34981. TRHR cells, calcium flux fluo-8, FDSS agonist mode. activation, % at 2 µM. actives 0.18% (n = 360,000). AID 493084, 2011
Target sequence (P34981 whole entry, looked up): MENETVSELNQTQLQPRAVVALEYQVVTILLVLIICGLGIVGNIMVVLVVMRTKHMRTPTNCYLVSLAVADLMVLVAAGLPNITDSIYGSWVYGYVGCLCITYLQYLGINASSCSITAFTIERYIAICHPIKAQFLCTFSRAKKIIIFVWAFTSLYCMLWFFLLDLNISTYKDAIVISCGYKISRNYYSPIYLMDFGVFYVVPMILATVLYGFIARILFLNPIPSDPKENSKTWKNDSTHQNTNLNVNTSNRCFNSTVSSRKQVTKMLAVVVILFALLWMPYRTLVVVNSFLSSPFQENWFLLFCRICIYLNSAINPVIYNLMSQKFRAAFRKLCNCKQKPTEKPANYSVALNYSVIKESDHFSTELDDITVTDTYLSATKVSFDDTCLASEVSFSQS
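TRHR-expressing cells, plated overnight in medium with 10% serum, were loaded with fluo-8 calcium dye at room temperature. After a 10 s baseline, library compound was pin-added and calcium release was recorded kinetically (ex 480/em 530) as agonist response.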
D1 PAM = Potentiators of Human D1 Dopamine Receptor: qHTS. HEK293 TREx D1 cells, calcium flux, dopamine EC20 potentiation. actives 0.036% (n = 360,000). AID 504651, 2011. D(1A) dopamine receptor (Homo sapiens), P21728. potentiation, % at 10 µM; in the data active means potentiation above about 30%
Epigenetic derep = Quantitative High-Throughput Screen for Regulators of Epigenetic Control. Potency, µM (series often up to 53.9 µM), actives largely listed as activators. actives 0.2% (n = 280,000). AID 1865, 2009. murine LDR cells, GFP reporter derepression, 30 h; active means well fitted activation curve with a large enough effect; inconclusive means small, poorly fitted or top-dose-only effect; further: nearly all actives have a fitted effect of over 60% in size
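Murine LDR cells bearing a silenced CMV-driven GFP reporter were exposed to compound for 30 h at 37 C. After PBS washes, GFP-positive cells (20-120 um objects) counted by laser-scanning microplate cytometry.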
TRHR enhancer = qHTS for Small Molecule Agonists and Allosteric Enhancers of Human TRH Receptor: Primary Screen for Enhancers; AID 493056, 2011; TRHR cells, fluo-8 calcium fluorescence, EC20 TRH enhancement; Thyrotropin-releasing hormone receptor (Homo sapiens), P34981; actives 0.66% (n = 360,000); enhancement, % at 2 µM; in the data active means enhancement above about 30%
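Enhancer read-out: after compound pinning and an initial kinetic agonist-mode read, an EC20 of TRH (10 nM final) was injected and fluo-8 calcium signal (Ex 480/Em 530) followed at 1 s/cycle for 100 cycles in TRHR-expressing cells.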
A number is an active result. The list is not random: actives were taken first. Their share in the collection is about 4.6%. Unless noted, no stated cut-off is given here; in the data, active means activation above about 30%; inactive means the rest.

How did O=C(C1CCC(=O)N(C2CCCC2)C1)N1CCC(Oc2cccc(F)c2)CC1 (centres undefined) do in these assays?
D1 antagonist: inactive; D1 ag: inactive; TRHR agonist: inactive; D1 PAM: inactive; TRHR enhancer: inactive

Results for CCCCOc1ccc(C(=O)Nc2cccc(-c3nc4cccnc4s3)c2)cc1 ?
D1 antagonist: inactive; D1 ag: inactive; TRHR agonist: inactive; D1 PAM: inactive; Epigenetic derep: inactive; TRHR enhancer: inactive

Results for O=C(Nc1noc2ccccc12)c1ccc(F)cc1 ?
D1 antagonist: inactive; D1 ag: inactive; TRHR agonist: inactive; D1 PAM: inactive; Epigenetic derep: inactive; TRHR enhancer: 46.0

What do the screens show for `CCC[C@@H]1C[C@@]1(CCC)C(NP(=O)(c1ccccc1)c1ccccc1)c1ccc(Cl)cc1` (some centres undefined)?
Epigenetic derep: inactive

How did COc1ccc(S(=O)(=O)N2CCN(C(=O)Nc3ccccc3OC)CC2)cc1 do in these assays?
D1 antagonist: -37.4; D1 ag: inactive; TRHR agonist: inactive; D1 PAM: inactive; TRHR enhancer: inactive

Results for O=C(Nc1cccc(Cl)c1)Nc1cnccn1 ?
D1 antagonist: -45.4; D1 ag: inactive; TRHR agonist: inactive; D1 PAM: inactive; TRHR enhancer: inactive

What do the screens show for `CC1(C(=O)Nc2nccs2)Cc2ccccc2C(=O)O1` (centres undefined)?
D1 antagonist: inactive; D1 ag: inactive; TRHR agonist: inactive; D1 PAM: inactive; Epigenetic derep: inactive; TRHR enhancer: inactive

Results for CCn1c(SCC(=O)c2[nH]c(C)c(C(C)=O)c2C)nnc1-c1ccncc1 ?
D1 antagonist: inactive; D1 ag: inactive; TRHR agonist: inactive; D1 PAM: inactive; Epigenetic derep: inactive; TRHR enhancer: inactive

How did CC(C)NC(=S)N/N=C/c1cc(Br)ccc1O do in these assays?
D1 antagonist: -57.7; D1 ag: inactive; TRHR agonist: inactive; D1 PAM: inactive; Epigenetic derep: inactive; TRHR enhancer: inactive

What do the screens show for `Cc1ccc2ncccc2c1N`?
D1 antagonist: -63; D1 ag: inactive; TRHR agonist: inactive; D1 PAM: inactive; Epigenetic derep: inactive; TRHR enhancer: inactive

How did O=C(NC1CC1)C1=C[C@@H](c2coc3ccccc3c2=O)C[C@@H](OCc2ccc(CO)cc2)O1 do in these assays?
D1 antagonist: inactive; D1 ag: 34; TRHR agonist: inactive; D1 PAM: inactive; Epigenetic derep: inactive; TRHR enhancer: inactive

What do the screens show for `CCCNC(=O)OC[C@H]1O[C@H](CCO/N=C/C[C@@H]2C=C[C@H](OC(C)=O)[C@@H](COC(C)=O)O2)C=C[C@@H]1Oc1ccc(OC)cc1`?
D1 antagonist: -30; D1 ag: inactive; TRHR agonist: inactive; D1 PAM: inactive; Epigenetic derep: inactive; TRHR enhancer: inactive

What do the screens show for `COCCCNC(=O)CSc1nc2cc3c(cc2c(=O)n1CCCCCC(=O)NCCc1ccc(OC)c(OC)c1)OCO3`?
D1 antagonist: inactive; D1 ag: inactive; TRHR agonist: inactive; D1 PAM: inactive; Epigenetic derep: inactive; TRHR enhancer: inactive

How did CCC(C)(C)NC(=O)C(c1ccc(OC)cc1)N(Cc1cccs1)C(=O)CCC(=O)Nc1cc(C)on1 (centres undefined) do in these assays?
D1 antagonist: -35.5; D1 ag: inactive; TRHR agonist: inactive; D1 PAM: inactive; Epigenetic derep: inactive; TRHR enhancer: inactive

How did CCC(=O)Nc1ccc(N/C(N)=N/c2nc(C)cc(C)n2)cc1 do in these assays?
D1 antagonist: inactive; D1 ag: inactive; TRHR agonist: inactive; D1 PAM: inactive; Epigenetic derep: inactive; TRHR enhancer: inactive

Results for COC(=O)c1ccccc1NC(=O)c1ccc(CN2CC(=O)N3CCCCC3C2=O)cc1 (centres undefined) ?
D1 antagonist: inactive; D1 ag: inactive; TRHR agonist: inactive; D1 PAM: inactive; Epigenetic derep: inactive; TRHR enhancer: inactive

Results for Cc1ccc(NC(=O)Nc2nnc(N(CC(C)C)CC(C)C)s2)cc1Cl ?
D1 antagonist: inactive; D1 ag: inactive; TRHR agonist: inactive; D1 PAM: inactive; Epigenetic derep: inactive; TRHR enhancer: inactive

How did Cc1ccc(-c2cn3cccc(C)c3n2)cc1 do in these assays?
D1 antagonist: inactive; D1 ag: inactive; TRHR agonist: inactive; D1 PAM: inactive; Epigenetic derep: inactive; TRHR enhancer: inactive

Results for Fc1ccccc1-c1nnc2ccc3ccccc3n12 ?
D1 antagonist: inactive; D1 ag: inactive; TRHR agonist: inactive; D1 PAM: inactive; TRHR enhancer: 36.4

Results for CCOC(=O)CSc1nc2sc3c(c2c(=O)n1-c1ccc(OCC)cc1)CCN(C)C3 ?
D1 antagonist: inactive; D1 ag: 30.1; TRHR agonist: inactive; D1 PAM: inactive; TRHR enhancer: inactive

How did Cc1c(CCNC(=O)C(C)(C)C)sc2nc(-c3ccc(F)cc3)nn12 do in these assays?
D1 ag: inactive; TRHR agonist: inactive; D1 PAM: inactive; Epigenetic derep: inactive; TRHR enhancer: inactive

How did C/C=N/NC(=O)CCNC(=O)c1ccccc1 do in these assays?
D1 antagonist: inactive; D1 ag: inactive; TRHR agonist: inactive; D1 PAM: inactive; Epigenetic derep: inactive; TRHR enhancer: 33.2

How did CCOc1ccc(C(=O)Nc2ccc(S(=O)(=O)N3CCN(C)CC3)cc2)cc1 do in these assays?
D1 antagonist: inactive; D1 ag: inactive; TRHR agonist: inactive; D1 PAM: inactive; TRHR enhancer: inactive

How did Cc1ccc(NC(=O)c2ccc3c(c2)C(=O)N(c2ccccc2C)C3=O)nc1 do in these assays?
D1 antagonist: -36; D1 ag: inactive; TRHR agonist: inactive; TRHR enhancer: inactive

Results for Cc1cccc(C(=O)NC(=S)NNC(=O)Cc2ccccc2)c1 ?
D1 antagonist: inactive; D1 ag: 72; TRHR agonist: inactive; D1 PAM: inactive; Epigenetic derep: inactive; TRHR enhancer: inactive

What do the screens show for `CCOC(=O)c1cccc(NC(=O)c2oc3c(c2C)-c2nn(CC)cc2CC3)c1`?
D1 antagonist: inactive; D1 ag: inactive; TRHR agonist: inactive; D1 PAM: inactive; Epigenetic derep: inactive; TRHR enhancer: inactive

Results for Cc1ccc(C2=NN(C(=O)CNCCO)C(c3cccs3)C2)cc1 (centres undefined) ?
D1 antagonist: -32.6; D1 ag: inactive; TRHR agonist: inactive; D1 PAM: inactive; TRHR enhancer: inactive
